According to PubChem BioAssay AID1159580 (chemical genetic matrix, 2015):
Where “and” joins values, the source holds several entries; their conditions need not be identical. Identical values can stand only once. About 2,000 (36%) of roughly 5,500 compounds were called active. About 18% were inconclusive and are not listed. No stated cut-off is given here; in the data, active means normalized growth mostly below about 0.91 (no sharp cut-off); inconclusive means no clear call, values can overlap the other calls; inactive means mostly above about 0.92. The list shows a part of the results.

Assay: chemical genetic growth profiling, strain panel (AID 1159580);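 further: tested at 20 µM; growth read once vehicle control cultures reached saturation at 30 °C; 1 = growth at the plate median or of vehicle wells; lower values mean less growth of the strain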
Conditions: growth OD

Measured: normalized growth

CCN(CC)CCOC(=O)C(c1ccccc1)C1CCCCC1 (configuration not stated)
inactive: S. cerevisiae deletion strains, locus YAL013W, strain DEP1, hits give low values 1 | S. cerevisiae deletion strains, locus YBR021W, strain FUR4, hits give low values 1 | S. cerevisiae deletion strains, locus YBR229C, strain ROT2, hits give low values 1 | S. cerevisiae deletion strains, locus YCL029C, strain bik1, hits give low values 0.958 | S. cerevisiae deletion strains, locus YDL035C, strain GPR1, hits give low values 0.999 | S. cerevisiae deletion strains, locus YDL074C, strain BRE1, hits give low values 0.948 | S. cerevisiae deletion strains, locus YDL101C, strain DUN1, hits give low values 0.983 | S. cerevisiae deletion strains, locus YDL134C, strain PPH21, hits give low values 1.01 | S. cerevisiae deletion strains, locus YDL185W, strain tfp1, hits give low values 0.946 | S. cerevisiae deletion strains, locus YDL192W, strain arf1, hits give low values 0.971 | S. cerevisiae deletion strains, locus YDR101C, strain arx1, hits give low values 0.964 | S. cerevisiae deletion strains, locus YDR150W, strain NUM1, hits give low values 0.989 | S. cerevisiae deletion strains, locus YDR162C, strain NBP2, hits give low values 0.99 | S. cerevisiae deletion strains, locus YDR318W, strain mcm21, hits give low values 0.97 | S. cerevisiae deletion strains, locus YDR388W, hits give low values 0.948 | S. cerevisiae deletion strains, locus YDR502C, strain sam2, hits give low values 0.998 | S. cerevisiae deletion strains, locus YEL061C, strain CIN8, hits give low values 0.999 | S. cerevisiae deletion strains, locus YER110C, hits give low values 0.973 | S. cerevisiae deletion strains, locus YER155C, strain BEM2, hits give low values 1 | S. cerevisiae deletion strains, locus YER167W, strain BCK2, hits give low values 1.01 | S. cerevisiae deletion strains, locus YGL078C, strain dbp3, hits give low values 0.99 | S. cerevisiae deletion strains, locus YGL086W, strain mad1, hits give low values 1.02 | S. cerevisiae deletion strains, locus YGL248W, strain PDE1, hits give low values 1.01 | S. cerevisiae deletion strains, locus YGR078C, strain PAC10, hits give low values 0.966 | S. cerevisiae deletion strains, locus YGR135W, strain pre9, hits give low values 0.968 | S. cerevisiae deletion strains, locus YGR229C, strain SMI1, hits give low values 0.972 | S. cerevisiae deletion strains, locus YGR252W, strain gcn5, hits give low values 1.11 | S. cerevisiae deletion strains, locus YHR030C, strain SLT2, hits give low values 0.995 and 1.06 | S. cerevisiae deletion strains, locus YHR079C, strain IRE1 (second series), hits give low values 0.964 | S. cerevisiae deletion strains, locus YHR079C, strain IRE1, hits give low values 1.04 | S. cerevisiae deletion strains, locus YHR094C, strain hxt1, hits give low values 0.975 | S. cerevisiae deletion strains, locus YHR129C, strain ARP1, hits give low values 0.992 | S. cerevisiae deletion strains, locus YHR200W, strain rpn10, hits give low values 0.975 | S. cerevisiae deletion strains, locus YIL066C, strain RNR3, hits give low values 0.984 | S. cerevisiae deletion strains, locus YIL073C, strain SPO22, hits give low values 0.958 | S. cerevisiae deletion strains, locus YIL125W, strain kgd1, hits give low values 0.986 | S. cerevisiae deletion strains, locus YIR030C, strain dcg1, hits give low values 0.981 | S. cerevisiae deletion strains, locus YJL095W, strain BCK1, hits give low values 0.938 and 1.05 | S. cerevisiae deletion strains, locus YJL134W, strain LCB3, hits give low values 0.998 | S. cerevisiae deletion strains, locus YJL168C, strain set2, hits give low values 0.966 | S. cerevisiae deletion strains, locus YJL187C, strain SWE1 (second series), hits give low values 0.969 | S. cerevisiae deletion strains, locus YJR043C, strain POL32, hits give low values 0.991 | S. cerevisiae deletion strains, locus YJR066W, strain TOR1, hits give low values 1 | S. cerevisiae deletion strains, locus YJR075W, strain HOC1, hits give low values 0.954 | S. cerevisiae deletion strains, locus YKL009W, strain mrt4, hits give low values 0.962 | S. cerevisiae deletion strains, locus YKL068W, hits give low values 0.978 | S. cerevisiae deletion strains, locus YKL085W, strain MDH1 (second series), hits give low values 0.97 | S. cerevisiae deletion strains, locus YKL085W, strain MDH1, hits give low values 0.97 | S. cerevisiae deletion strains, locus YKL190W, strain CNB1, hits give low values 0.989 | S. cerevisiae deletion strains, locus YKR001C, strain vps1, hits give low values 0.999 | S. cerevisiae deletion strains, locus YLR039C, strain RIC1, hits give low values 1.12 | S. cerevisiae deletion strains, locus YLR058C, strain SHM2, hits give low values 1 | S. cerevisiae deletion strains, locus YLR102C, strain apc9, hits give low values 0.983 | S. cerevisiae deletion strains, locus YLR113W, strain HOG1, hits give low values 1.02 | S. cerevisiae deletion strains, locus YLR262C, strain YPT6, hits give low values 1.12 | S. cerevisiae deletion strains, locus YLR268W, strain sec22, hits give low values 0.906 | S. cerevisiae deletion strains, locus YLR330W, strain CHS5, hits give low values 1 | S. cerevisiae deletion strains, locus YLR342W, strain FKS1 (second series), hits give low values 1.02 | S. cerevisiae deletion strains, locus YLR371W, strain rom2, hits give low values 0.962 | S. cerevisiae deletion strains, locus YLR418C, strain cdc73, hits give low values 0.931 | S. cerevisiae deletion strains, locus YML016C, strain PPZ1, hits give low values 1 | S. cerevisiae deletion strains, locus YML032C, strain rad52, hits give low values 0.948 | S. cerevisiae deletion strains, locus YML124C, strain tub3, hits give low values 0.977 | S. cerevisiae deletion strains, locus YMR078C, strain ctf18, hits give low values 0.949 | S. cerevisiae deletion strains, locus YMR223W, strain ubp8, hits give low values 1.01 | S. cerevisiae deletion strains, locus YMR263W, strain SAP30, hits give low values 0.969 | S. cerevisiae deletion strains, locus YMR307W, strain GAS1, hits give low values 1.23 | S. cerevisiae deletion strains, locus YNL067W, strain RPL9B, hits give low values 0.965 | S. cerevisiae deletion strains, locus YNL128W, strain TEP1, hits give low values 0.98 | S. cerevisiae deletion strains, locus YNL153C, strain GIM3, hits give low values 0.973 | S. cerevisiae deletion strains, locus YNL183C, strain NPR1, hits give low values 0.983 | S. cerevisiae deletion strains, locus YNL233W, strain BNI4, hits give low values 0.99 | S. cerevisiae deletion strains, locus YNL250W, strain rad50, hits give low values 0.992 | S. cerevisiae deletion strains, locus YNL271C, strain bni1, hits give low values 0.974 | S. cerevisiae deletion strains, locus YNL298W, strain CLA4, hits give low values 0.969 | S. cerevisiae deletion strains, locus YNL307C, strain MCK1, hits give low values 0.978 | S. cerevisiae deletion strains, locus YNL322C, strain KRE1, hits give low values 0.988 | S. cerevisiae deletion strains, locus YNR052C, strain pop2, hits give low values 0.952 | S. cerevisiae deletion strains, locus YOL006C, strain TOP1, hits give low values 0.94 | S. cerevisiae deletion strains, locus YOL012C, strain htz1 1.03 | S. cerevisiae deletion strains, locus YOL147C, strain pex11, hits give low values 0.976 | S. cerevisiae deletion strains, locus YOR061W, strain CKA2, hits give low values 0.993 | S. cerevisiae deletion strains, locus YOR069W, strain VPS5, hits give low values 1 | S. cerevisiae deletion strains, locus YOR136W, strain idh2, hits give low values 0.981 | S. cerevisiae deletion strains, locus YOR144C, strain elg1, hits give low values 0.981 | S. cerevisiae deletion strains, locus YOR184W, strain ser1, hits give low values 0.97 | S. cerevisiae deletion strains, locus YOR231W, strain MKK1, hits give low values 1.04 | S. cerevisiae deletion strains, locus YOR316C, strain cot1, hits give low values 0.955 | S. cerevisiae deletion strains, locus YPL055C, strain LGE1, hits give low values 0.959 | S. cerevisiae deletion strains, locus YPL241C, strain CIN2, hits give low values 1 | S. cerevisiae deletion strains, locus YPL256C, strain CLN2, hits give low values 1.06 | S. cerevisiae deletion strains, locus YPR119W, strain clb2, hits give low values 0.964 | S. cerevisiae deletion strains, locus YPR141C, strain kar3, hits give low values 0.975 | S. cerevisiae deletion strains, locus YPR163C, strain tif3, hits give low values 0.961 | S. cerevisiae deletion strains, locus YPR167C, strain met16, hits give low values 0.96 | S. cerevisiae deletion strains, strain wtn01, hits give low values 0.938 | S. cerevisiae strains, strain wild type, hits give low values 0.995
